In PubChem BioAssay (NCATS) one finds Potency and outcome data, which are given here for 33 compounds.

Records with an inconclusive call do not appear. Where a call stands in place of a potency, no number is given. Calls of active or inactive are those of the source. Calls come from the whole dose curve; as a rule, active = well fitted curve in the direction sought with a large enough effect; inconclusive = small, poorly fitted or top-dose-only effect, or another doubt; inactive = no such curve, though single readings can be large; an effect the other way counts as inactive or inconclusive.

Test [1] has as its system Zika virus NS2B-NS3 protease. As to the kind of experiment: Primary screen GU AMC qHTS for Zika virus inhibitors (AID 1347154). Note: nearly all actives have a fitted effect of over 70% in size. Note: potency is the fitted concentration of half-maximal effect. In short, it runs like this:
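Unlinked Zika NS2B hydrophilic domain/NS3 protease domain noncovalent complex (25 nM final) in 10 mM Tris-HCl pH 8.0, 0.01% Tween 20, with AMC peptide substrate. Fluorescence (ex 340, em 450 nm) change over 15 min, room temperature; percent inhibition fitted to 4-parameter Hill equation.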

Test [2] is described as follows: qHTS of pediatric cancer cell lines to identify multiple opportunities for drug repurposing: Confirmatory screen for Saos-2 cells (AID 1347127). Note: nearly all actives have a fitted effect of over 60% in size. Note: potency is the fitted concentration of half-maximal effect. In outline:
(§1)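 Cells (500-1,000/well) in growth media were settled 5 h at 37 degrees C, then given compounds for 48 h. Viability was read as CellTiter-Glo luminescence. Primary runs used MIPE at 11 points (0.78 nM-46 µM) and NPC at 8 points (0.59 nM-46 µM); follow-ups used 11 points.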
For orientation: Quantitative high-throughput screening tests each substance at several concentrations.

Test [3] is described as follows: qHTS of pediatric cancer cell lines to identify multiple opportunities for drug repurposing: Confirmatory screen for SK-N-SH cells (AID 1347129).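 Note: cells exposed to compound for 48 h before viability read; nearly all actives have a fitted effect of over 60% in size.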 Note: potency is the fitted concentration of half-maximal effect. In short, it runs like this:
as §1

The target in test [4] is N-terminal Xaa-Pro-Lys N-methyltransferase 1 (Homo sapiens) (UniProt Q9BV86). Nature of the test: qHTS Assay for Inhibitors of N-terminal methyltransferase 1 (NTMT1): LOPAC validation of the NTMT1 SAHH-coupled ThioGlo3 Assay (AID 1347143).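 Note: SAH from peptide methylation measured as thiol fluorescence via SAHH coupling and ThioGlo3; nearly all actives have a fitted effect of over 70% in size.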 In short, it runs like this:
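In this qHTS pilot against the LOPAC set, 125nM NTMT1 met compounds tested at multiple concentrations, and fluorescence was normalized to background.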

For test [5], the system named is Zika virus NS2B-NS3 protease (unlinked). Nature of the test: Optimization of GU AMC qHTS for Zika virus inhibitors: Unlinked NS2B-NS3 protease assay (AID 1347151). Note: series mostly up to about 52 µM; nearly all actives have a fitted effect of over 80% in size. In short, it runs like this: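 Fluorescence gain (340/450 nm) over 15 min at room temperature, ~20% conversion, gave percent inhibition fitted to a 4-parameter Hill equation; enzyme was unlinked NS2B-NS3 (25 nM final), pH 8.0 Tris buffer.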

The target of test [6] is Lysine-specific demethylase 5B (Homo sapiens) (UniProt Q9UGL1). Nature of the test: Optimization screen for KDM5B Histone Demethylases FDH coupled qHTS against the LOPAC library (AID 1347166). In outline: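 KDM5BDeltaAP (200nM final) in 50mM HEPES pH 7.5, 0.01% Tween-20 was preincubated with compound for 10 min at room temperature. A substrate mix of 12.5uM H3K4Me3, 25uM a-ketoglutarate, ascorbate, Fe2+, NAD+ and formaldehyde dehydrogenase was then added. NADH fluorescence (340/450 nm) was read initially and after 30 min.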

Test [7] deals with Zika virus NS2B-NS3 protease (unlinked complex). Nature of the test: Primary screen GU Rhodamine qHTS for Zika virus inhibitors: Unlinked NS2B-NS3 protease assay (AID 1347159). Note: nearly all actives have a fitted effect of over 60% in size. In short, it runs like this: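 Unlinked NS2B/NS3, 25 nM; Rhod110 peptide, 1.5 microM; compounds, up to 114 microM. Reaction run 15 min at RT in 10 mM Tris-HCl pH 8.0, 0.01% Tween 20; kinetic fluorescence change fitted with a 4-parameter Hill model.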

In test [8] the test system is Zika virus NS2B-NS3 protease (linked construct). As to the kind of experiment: Primary screen NINDS Rhodamine qHTS for Zika virus inhibitors (AID 1347160). Note: nearly all actives have a fitted effect of over 55% in size. As to conditions: outcome: dose series up to 57.1 µM. In short, it runs like this:
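Single-chain NS2B-NS3 protease, 25 nM, pH 8.0; compounds preincubated 15 min. Activity: Rhodamine110 release from 1.5 microM substrate over 15 min, room temperature, data fitted to 4-parameter Hill.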

A further test addresses Furin (Homo sapiens) (UniProt P09958). Nature of the test: Furin counterscreen qHTS for Zika virus inhibitors (AID 1347149).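 Note: purified recombinant full-length human furin enzyme at 5 nM; fluorescence gain from furin cutting a BOC-RVRR-AMC peptide substrate over 15 min; top concentration of the series differs between compounds; nearly all actives have a fitted effect of over 70% in size.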 In short, it runs like this: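 Counterscreen measures cleavage of 2 microM BOC-RVRR-AMC, below its ~15 microM Km, by 5 nM full-length human furin at pH 7.0 after a 15-min compound preincubation. Inhibition derives from the 15-min fluorescence increase at 37C.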

Test [9] concerns Zika virus NS2B-NS3 protease (linked construct). As to the kind of experiment: Confirmatory screen NINDS AMC qHTS for Zika virus inhibitors (AID 1347152). Note: top concentration of the series differs between compounds; nearly all actives have a fitted effect of over 70% in size. In outline: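 IC50s from 4-parameter Hill fits of percent inhibition, based on AMC fluorescence gain (340/450 nm) over 15 min with 10 microM Bz-Nle-KRR-AMC. Enzyme: 1 nM linked NS2B-NS3 in Tris-HCl pH 8.0; 15-min compound preincubation.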

Test [10] relates to Zika virus NS2B-NS3 protease (unlinked complex). Nature of the test: Confirmatory screen GU AMC qHTS for Zika virus inhibitors (AID 1347153). Note: nearly all actives have a fitted effect of over 70% in size. In outline: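 Unlinked enzyme 25 nM, Tris pH 8.0/0.01% Tween 20; cpd 15 min RT, dark; + AMC substrate 10 µM (Km 18.3 µM); 340/450 nm read at t0 and 15 min; % inhibition → 4-param fit.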
Test [11] can be described thus: Confirmatory screen NINDS Rhodamine qHTS for Zika virus inhibitors (AID 1347161).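 Note: purified Zika NS2B-NS3 protease with linked NS2B cofactor domain and Rhodamine110 peptide substrate; series mostly up to about 110 µM; nearly all actives have a fitted effect of over 60% in size.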 In outline:
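Percent inhibition, normalized to uninhibited and enzyme-free controls, is fitted to a 4-parameter Hill equation. Fluorescence change comes from a 15-min cleavage of 1.5 microM bis-peptide Rhodamine110 substrate by 25 nM linked NS2B-NS3 at room temperature.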

The nature of test [12]: Vero cells viability qHTS for Zika virus inhibitors (AID 1347167). In short, it runs like this: (§2)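 To flag cytotoxic protease inhibitors, viability is measured by ATP-dependent luminescence (CellTiter Glo) after cells attached overnight receive compound for 24 to 48 hours in DMEM with 4% FBS.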
Test [13] in a line: HepG2 cells viability qHTS for Zika virus inhibitors (AID 1347168). In outline:
as §2

Sequence of Lysine-specific demethylase 5B (Homo sapiens) (Q9UGL1 whole entry, looked up): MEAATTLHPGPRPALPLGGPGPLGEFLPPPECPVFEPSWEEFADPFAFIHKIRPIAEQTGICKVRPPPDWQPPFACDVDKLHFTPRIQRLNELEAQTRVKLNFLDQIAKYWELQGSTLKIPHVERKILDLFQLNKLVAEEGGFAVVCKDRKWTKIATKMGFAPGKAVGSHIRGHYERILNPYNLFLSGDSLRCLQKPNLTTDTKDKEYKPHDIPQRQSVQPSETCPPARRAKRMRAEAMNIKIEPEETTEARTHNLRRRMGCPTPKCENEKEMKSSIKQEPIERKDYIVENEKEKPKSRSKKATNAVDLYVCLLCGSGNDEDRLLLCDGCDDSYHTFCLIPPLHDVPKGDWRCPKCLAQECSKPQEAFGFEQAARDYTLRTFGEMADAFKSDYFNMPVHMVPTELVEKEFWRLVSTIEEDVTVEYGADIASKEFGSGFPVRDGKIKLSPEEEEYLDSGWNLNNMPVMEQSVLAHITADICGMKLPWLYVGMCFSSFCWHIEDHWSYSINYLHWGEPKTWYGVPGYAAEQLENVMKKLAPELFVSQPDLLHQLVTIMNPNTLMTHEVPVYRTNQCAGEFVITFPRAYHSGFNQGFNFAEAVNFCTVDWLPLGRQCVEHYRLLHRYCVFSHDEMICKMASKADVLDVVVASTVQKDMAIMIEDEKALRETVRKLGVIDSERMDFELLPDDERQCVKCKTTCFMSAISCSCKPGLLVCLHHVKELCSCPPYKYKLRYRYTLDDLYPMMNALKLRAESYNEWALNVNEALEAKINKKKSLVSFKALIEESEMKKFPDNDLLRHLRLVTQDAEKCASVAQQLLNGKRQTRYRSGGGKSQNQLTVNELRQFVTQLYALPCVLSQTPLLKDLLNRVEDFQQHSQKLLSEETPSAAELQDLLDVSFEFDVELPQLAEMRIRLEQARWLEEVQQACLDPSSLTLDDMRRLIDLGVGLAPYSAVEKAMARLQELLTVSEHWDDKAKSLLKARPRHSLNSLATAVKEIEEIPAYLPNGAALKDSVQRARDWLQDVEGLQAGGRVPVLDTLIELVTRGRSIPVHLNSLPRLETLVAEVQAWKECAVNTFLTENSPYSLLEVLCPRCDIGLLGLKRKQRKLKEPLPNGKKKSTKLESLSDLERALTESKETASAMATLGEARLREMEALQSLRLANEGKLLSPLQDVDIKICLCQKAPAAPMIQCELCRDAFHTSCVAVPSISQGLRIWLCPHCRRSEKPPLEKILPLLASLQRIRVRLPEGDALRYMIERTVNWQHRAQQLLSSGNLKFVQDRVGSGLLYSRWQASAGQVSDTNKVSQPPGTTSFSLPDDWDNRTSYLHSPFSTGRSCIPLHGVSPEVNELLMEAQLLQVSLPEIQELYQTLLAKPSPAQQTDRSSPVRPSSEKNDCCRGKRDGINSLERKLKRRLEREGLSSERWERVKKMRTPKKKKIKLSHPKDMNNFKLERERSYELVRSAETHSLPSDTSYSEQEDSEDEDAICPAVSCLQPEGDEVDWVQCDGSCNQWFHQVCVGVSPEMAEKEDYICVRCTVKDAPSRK
Sequence of N-terminal Xaa-Pro-Lys N-methyltransferase 1 (Homo sapiens) (Q9BV86 whole entry, looked up): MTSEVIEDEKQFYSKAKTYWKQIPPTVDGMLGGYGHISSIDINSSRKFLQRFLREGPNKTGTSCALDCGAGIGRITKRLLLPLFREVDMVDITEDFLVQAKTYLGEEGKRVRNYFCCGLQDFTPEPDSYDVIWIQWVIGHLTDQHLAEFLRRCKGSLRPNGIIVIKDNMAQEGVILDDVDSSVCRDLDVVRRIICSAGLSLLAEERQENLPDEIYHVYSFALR
Sequence of Furin (Homo sapiens) (P09958 whole entry, looked up): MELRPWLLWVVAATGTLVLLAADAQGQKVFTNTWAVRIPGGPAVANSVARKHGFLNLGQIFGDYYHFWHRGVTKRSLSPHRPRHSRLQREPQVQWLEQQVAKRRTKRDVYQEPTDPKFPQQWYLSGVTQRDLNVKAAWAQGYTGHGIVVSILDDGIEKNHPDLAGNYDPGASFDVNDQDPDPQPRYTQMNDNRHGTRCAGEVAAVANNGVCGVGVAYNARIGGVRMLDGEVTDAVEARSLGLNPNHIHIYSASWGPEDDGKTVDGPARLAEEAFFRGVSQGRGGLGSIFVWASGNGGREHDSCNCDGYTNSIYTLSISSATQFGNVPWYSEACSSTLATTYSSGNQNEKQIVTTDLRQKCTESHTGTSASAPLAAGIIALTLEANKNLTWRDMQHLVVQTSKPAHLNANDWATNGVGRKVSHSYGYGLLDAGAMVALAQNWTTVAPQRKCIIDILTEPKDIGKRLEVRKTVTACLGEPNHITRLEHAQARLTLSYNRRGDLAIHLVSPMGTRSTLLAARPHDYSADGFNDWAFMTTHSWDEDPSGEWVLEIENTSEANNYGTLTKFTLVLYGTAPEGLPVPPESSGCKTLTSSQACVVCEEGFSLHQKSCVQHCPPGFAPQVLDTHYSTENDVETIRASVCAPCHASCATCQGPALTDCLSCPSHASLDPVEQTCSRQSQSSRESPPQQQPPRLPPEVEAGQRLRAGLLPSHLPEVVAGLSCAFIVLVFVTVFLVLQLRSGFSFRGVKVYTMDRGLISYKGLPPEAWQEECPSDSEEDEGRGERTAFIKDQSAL

With `CCCC(C)C1(CC)C(=O)N=C(S)NC1=O` (configuration not stated), the Potency entry in test [1] was “inactive”.
Turning to `Cc1ccc([N+](=O)[O-])[c]2c1[O][Hg]2`, the Potency in test [2] is 1.04 µM (active); in test [3], 3.72 µM (active). For the same compound, in [1], the Potency entry is “inactive”.
Turning to `C[C@@H]1C[C@@H]([C@H](O)CC2CC(=O)NC(=O)C2)C(=O)[C@@H](C)C1`, the Potency entry in test [1] is “inactive”.
Same read-out and setting: the value for `CN1CCc2cc(Cl)c(O)cc2[C@H]2c3ccccc3CC[C@@H]21` was “inactive”.
In the case of `NC(=O)CN1CCCC1=O`, the compound was classed as inactive in test [4], in [5] and in [6]. Also, the Potency result in [1] is “inactive”.
Turning to `COc1ccc2c(C(=O)c3ccc(Cl)cc3)c(C)n(CC(=O)O)c2c1`, the Potency entry in test [2], in [3] and in test [1] was “inactive” in each case. In addition, the result in test [7] and in [8] was inactive.
For the compound `CC[n+]1c(-c2ccccc2)c2cc(N)ccc2c2ccc(N)cc21`, in test [2], the Potency was 16.5 µM (active). The Potency result in test [3] was “inactive”.
Regarding `Clc1ccc(C(OCCN2CCCCC2)c2ccccc2)cc1` (configuration not stated), in test [1], the Potency result was “inactive”.
Same read-out and setting: the value for `CNC(C)Cc1ccc2c(c1)OCO2` (configuration not stated) was “inactive”.
Consider `CCCCCCCCCCCC[N+](C)(C)CCOc1ccccc1`, for which the figures for the Potency in test [2] and in test [3] were 14.7 µM (active) and 20.9 µM (active), respectively. Besides, the Potency result in test [1] was “inactive”.
`C[C@]12CC[C@H]3[C@@H](CCC4=CC(=O)CC[C@@H]43)[C@@H]1CC[C@@H]2O`: the Potency entry in [1] was “inactive”.
The same measure, in the same setting: for `CC(C)C(Br)C(=O)NC(N)=O` (configuration not stated) the value was “inactive”; for `CNC(C)Cc1ccccc1OC` (configuration not stated), “inactive”.
Same read-out and setting: for `CCOP(=S)(OCC)O/N=C(\C#N)c1ccccc1` the value was “inactive”.
For `CN(C)C(=S)SSC(=S)N(C)C`, the Potency is 10.4 µM (active) in [2] and 11.8 µM (active) in test [3]. In [1], the Potency entry is “inactive”.
On to `Cc1ncc2n1-c1ccc(Cl)cc1C(c1ccccc1F)=NC2`, for which, in test [1], the Potency result was “inactive”.
Take `O=C(O)Cc1ccccc1`: the Potency entry in test [3] and in test [1] was “inactive” in each case.
As for `C1CN2CCC1CC2`, in test [1], the Potency entry was “inactive”.
Consider `COc1ccc(C(=O)N2CCCC2=O)cc1`, for which the Potency entry in [2], in test [3] and in test [1] was “inactive” throughout. Further, the outcome in test [4], in test [5] and in [6] was inactive.
For `COc1ccc2c3c1O[C@H]1[C@@H](O)C=C[C@H]4[C@@H](C2)N(C)CC[C@@]341`, in [1], the Potency result was “inactive”.
On the same count and under the same terms, for `CCC1(CC)C(=O)NC(=O)NC1=O` the value was “inactive”.
On to `COC(=O)C1=CCCN(C)C1`, for which the Potency result in [3] and in [1] was “inactive” in each case. In addition, the compound was classed as inactive in test [4], in test [5] and in test [6].
For the compound `CCCCCCCCC(=O)NCc1ccc(O)c(OC)c1`, the Potency result in [2], in test [3] and in test [1] was “inactive” throughout.
Regarding `ClC1=C(Cl)C2(Cl)C(CBr)CC1(Cl)C2(Cl)Cl` (configuration not stated), the Potency result in test [2], in test [3] and in test [1] was “inactive” each time.
`C[C@@H]1O[C@@H](O[C@@H]2C=C3CC[C@@H]4[C@H](CC[C@]5(C)[C@@H](c6ccc(=O)oc6)CC[C@]45O)[C@@]3(C)CC2)[C@H](O)[C@H](O)[C@H]1O`: the Potency in [2] was 0.185 µM (active); in test [3], 0.0264 µM (active). The Potency entry in test [1] was “inactive”.
Turning to `CCC(OC(C)=O)C(CC(C)NC)(c1ccccc1)c1ccccc1` (configuration not stated), in test [1], the Potency result was “inactive”.
On the same count and under the same terms, the value for `COc1cc(CC#N)cc(OC)c1OC` was “inactive”.
Take `Oc1ccc([C@H]2CNCc3c2ccc(O)c3O)cc1O`: the outcome (in the test with Furin (Homo sapiens); in test [9]; in [10]; in test [12]; in [13]) was inactive. For the same compound, the Potency in test [1] is 10.2 µM (active). Further, the Potency result in test [11] was “inactive”.
Take `CN1C(=O)[C@@H](NC(=O)c2cc3ccccc3[nH]2)N=C(c2ccccc2)c2ccccc21`: the Potency entry in test [1] is “inactive”.
Regarding `CC1Sc2c(C(=O)O)c(=O)c3cc(F)c(N4CCNCC4)cc3n21` (configuration not stated), the Potency entry in test [3] and in test [1] was “inactive” throughout.
Take `CN1C2CCC(C)(C)C1CC(OC(=O)C(O)(c1cccs1)c1cccs1)C2` (configuration not stated): the Potency entry in test [1] was “inactive”.
For `O=C1CN2CCOC2(c2ccccc2Cl)c2cc(Cl)ccc2N1` (configuration not stated), in [1], the Potency entry is “inactive”.
As to `CCc1ccc(C2CCNCC2)cc1`, the Potency entry in [2], in test [3] and in test [1] was “inactive” each time.
